Inconclusive results are not listed. Activity calls are given as the source filed them. Calls follow the shape of the dose curve; as a rule, active = well fitted curve in the direction sought with a large enough effect; inconclusive = small, poorly fitted or top-dose-only effect, or another doubt; inactive = no such curve, though single readings can be large; an effect the other way counts as inactive or inconclusive.

The target in assay [1] is Glutathione peroxidase 1 (Homo sapiens) (UniProt P07203). In words: Primary qHTS Assay for Inhibitors of Recombinant Selenoprotein Glutathione Peroxidase 1 (GPX1) (AID 1845191). Also: nearly all actives have a fitted effect of over 65% in size. The essentials:
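GR-coupled readout: NADPH consumption tracked by fluorescence, ex 340/em 450 nm, at t=0 and after 15 min at RT. Final mix 10 nM GPX1, 1 mM GSH, 0.5 mM CHP, 0.5 mM NADPH, 100 nM GR, 0.01% BSA, following 30 min enzyme–compound preincubation.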
In general terms: In qHTS, concentration-response curves come from the screen itself.

Assay [2] addresses Phospholipid hydroperoxide glutathione peroxidase GPX4 (Homo sapiens) (UniProt P36969). The experiment in a line: Primary qHTS Assay for Inhibitors of Recombinant Selenoprotein Glutathione Peroxidase 4 (GPX4) (AID 1845192). Also: nearly all actives have a fitted effect of over 65% in size. Also: potency is read from the fitted curve at half-maximal effect. The essentials: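 Steps: GPX4 plus compound, 30 min RT; add GR/GSH/NADPH master mix; start with cumene hydroperoxide; read 340/450 nm fluorescence at 0 and 15 min. Finals were 200 nM GPX4, 1 mM GSH, 0.5 mM CHP, 0.5 mM NADPH, 100 nM GR.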

Assay [3] is described as follows: Quantitative High-Throughput drug screen in 47 multiple myeloma cell lines against the NCATS MIPE library collection: FR4_PLB cell viability assay (AID 1918924; also: nearly all actives have a fitted effect of over 35% in size; also: potency is read from the fitted curve at half-maximal effect). The procedure, abridged:
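Steps: seed 500 cells per well; pin-transfer MIPE 4.0 library; incubate 48 h at 37C, 5% CO2, humidified; add CellTiter-Glo, 5 min room temperature; read luminescence.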

Assay [4] can be described thus: Quantitative High-Throughput drug screen in 47 multiple myeloma cell lines against the NCATS MIPE library collection: Delta47_JCRB cell viability assay (AID 1918925; also: nearly all actives have a fitted effect of over 45% in size; also: potency is read from the fitted curve at half-maximal effect). The essentials:
(§1)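 qHTS of the MIPE 4.0 collection: 500 myeloma cells/well, 48 h drug exposure at 37C in 5% CO2, then CellTiter-Glo for 5 min at room temperature before luminescence reading.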

Assay [5] in a line: Quantitative High-Throughput drug screen in 47 multiple myeloma cell lines against the NCATS MIPE library collection: EJM_DSMZ cell viability assay (AID 1918926; also: nearly all actives have a fitted effect of over 30% in size; also: potency is read from the fitted curve at half-maximal effect). The procedure, abridged: as §1
Assay [6] is described as follows: Quantitative High-Throughput drug screen in 47 multiple myeloma cell lines against the NCATS MIPE library collection: AMO1_DSMZ cell viability assay (AID 1918927; also: nearly all actives have a fitted effect of over 30% in size; also: potency is read from the fitted curve at half-maximal effect). The procedure, abridged: as §1
Assay [7] in a line: Quantitative High-Throughput drug screen in 47 multiple myeloma cell lines against the NCATS MIPE library collection: ARP1_JJKsccF8 cell viability assay (AID 1918928; also: nearly all actives have a fitted effect of over 40% in size; also: potency is read from the fitted curve at half-maximal effect). The procedure, abridged:
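Viability screen: myeloma cells (500/well) incubated 48 h at 37 °C, humidified 5% CO2, with pinned library compounds; CellTiter-Glo added, luminescence read; DMSO wells set 100%, medium-only wells 0%.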

Assay [8] can be described thus: Quantitative High-Throughput drug screen in 47 multiple myeloma cell lines against the NCATS MIPE library collection: ARD_JJKsccE7 cell viability assay (AID 1918929; also: potency is read from the fitted curve at half-maximal effect). The essentials: as §1
For assay [9], the target named is Luciferin 4-monooxygenase (Photinus pyralis) (UniProt P08659). The experiment in a line: Primary firefly luciferase (FLuc) qHTS assay for identification of artifact compounds. (AID 1845220). Also: nearly all actives have a fitted effect of over 60% in size. The procedure, abridged: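 Enzymatic FLuc inhibition assay: compounds pre-exposed to luciferin/ATP (10 uM each) for 15 min, then purified P. pyralis enzyme at 10 nM added. Read-out: luminescence at 5 min.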

Assay [10] can be described thus: Primary fluorescence-based thiol-reactive (MSTI) qHTS assay for identification of artifact compounds. (AID 1845221).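 Also: series mostly up to about 54 µM; thiol-reactive compounds lower the probe fluorescence signal; nearly all actives have a fitted effect of over 65% in size.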 The procedure, abridged: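 One-hour, room-temperature, dark incubation of compound with 4 uM MSTI in PBS (pH 7.4, 2% DMSO) precedes a fluorescence read at 525 nm excitation, 598 nm emission; Hill-equation fitting yields concentration-response values.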

Assay [11] in a line: Primary redox qHTS assay for identification of artifact compounds. (AID 1845223). The procedure, abridged:
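Redox-cycling detection via DTT (250 uM final) oxidation coupled to Amplex Red (25 uM)/HRP (250 mU/mL) in HBSS. 15 min preincubation plus 30 min after DTT, room temperature. Ex/Em 525/598 nm; 4-parameter Hill fit against DMSO and 10 uM DA3003.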

Assay [12] concerns Nanoluciferase (engineered Oplophorus gracilirostris luciferase). The experiment in a line: Primary Nanoluciferase (NLuc) qHTS assay for identification of artifact compounds. (AID 1845222).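 Also: NLuc secreted into diluted conditioned medium of S16 cells; series mostly up to about 54 µM.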 The procedure, abridged: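 S16 cell supernatant NLuc, 1:55; cpds qHTS; 15 min RT dark; Nano-Glo substrate 1:100, 5 min; luminescence; Hill fit of % inhibition.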

Sequence of Glutathione peroxidase 1 (Homo sapiens) (P07203 whole entry, looked up): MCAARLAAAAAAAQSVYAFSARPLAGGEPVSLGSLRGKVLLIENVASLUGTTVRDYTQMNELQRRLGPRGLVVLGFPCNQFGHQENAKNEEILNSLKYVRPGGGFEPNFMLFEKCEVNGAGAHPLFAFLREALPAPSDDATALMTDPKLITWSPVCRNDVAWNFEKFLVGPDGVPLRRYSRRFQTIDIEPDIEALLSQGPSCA
Sequence of Phospholipid hydroperoxide glutathione peroxidase GPX4 (Homo sapiens) (P36969 whole entry, looked up): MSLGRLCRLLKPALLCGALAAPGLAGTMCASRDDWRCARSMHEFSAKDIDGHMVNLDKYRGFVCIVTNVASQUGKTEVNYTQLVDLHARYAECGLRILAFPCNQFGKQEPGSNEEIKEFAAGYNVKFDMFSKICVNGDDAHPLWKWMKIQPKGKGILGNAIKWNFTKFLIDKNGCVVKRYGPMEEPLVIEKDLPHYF

Consider `C[C@@H]1CC[C@@]2(OC1)OC1CC3C4CC=C5CC(O)CCC5(C)C4CCC3(C)C1[C@@H]2C` (stereo partly drawn), for which the Potency entry in assay [1], in [2], in assay [3], in assay [4], in assay [5] and in [6] was “inactive” throughout. For the same compound, the Potency result in [7] and in assay [8] was “inactive” throughout.
In the case of `CC1=C(C(=O)Nc2cc3cn[nH]c3cc2F)C(c2ccc(Cl)cc2F)N=C(c2ccnc(Cl)c2)N1` (stereo not drawn), the Potency entry in assay [1], in [2], in assay [9], in assay [10] and in assay [11] was “inactive” throughout. Moreover, the Potency in [4] was 11.8 µM (active); in assay [6], 14.8 µM (active); in assay [8], 20.9 µM (active).
As for `CCN(C(=O)c1c(O)c2c(Cl)cccc2n(C)c1=O)c1ccccc1`, the Potency entry in assay [1], in [2], in [3], in assay [4], in [5] and in [7] was “inactive” each time.
Turning to `COc1cc(C)c(Sc2cnc(NC(=O)c3ccc(CNC(C)C(C)(C)C)cc3)s2)cc1C(=O)N1CCN(C(C)=O)CC1` (stereo not drawn), the Potency result in assay [1] and in assay [2] was “inactive” throughout. The Potency in [3] was 20.9 µM (active); in [4], 2.09 µM (active); in assay [5], 18.7 µM (active); in assay [6], 5.26 µM (active); in [7] it was 16.6 µM (active); in assay [8], 4.69 µM (active).
On to `NC(=O)Nc1cc(-c2ccc(CN3CCOCC3)cc2)sc1C(N)=O`, for which the Potency entry in [1] and in assay [2] was “inactive” throughout. Also, the Potency is 18.7 µM (active) in assay [3]; 2.09 µM (active) in assay [4]; 20.9 µM (active) in assay [5]; 2.96 µM (active) in assay [6]; 18.7 µM (active) in [7]; 0.935 µM (active) in [8].
`C=C(C)[C@@H]1CC[C@]2(C)CC[C@]3(C)[C@H](CC[C@@H]4[C@@]5(C)CC[C@H](O)C(C)(C)[C@H]5CC[C@]43C)[C@@H]12`: the Potency entry in assay [1], in assay [2], in assay [3], in [4], in assay [5] and in [6] was “inactive” throughout.
On to `CC(=O)OC[C@@H]1O[C@@H](n2ccc(=O)[nH]c2=O)[C@H](OC(C)=O)[C@H]1OC(C)=O`, for which the Potency result in assay [1], in assay [2], in assay [3], in assay [4], in assay [5] and in assay [6] was “inactive” in each case. The Potency result in [7] and in assay [8] was “inactive” in each case.
As to `O=C(O)CCCCC(CCSCc1ccccc1)SCc1ccccc1` (stereo not drawn), the Potency entry in [1], in assay [3], in assay [4], in assay [5] and in assay [7] was “inactive” throughout. Besides, the Potency is 20.2 µM (active) in assay [2] and 18.7 µM (active) in [8].
On to `COc1cc(O)c2c(c1)C1OC1C[C@H](O)[C@H](O)C(=O)C=CC[C@H](C)OC2=O` (stereo partly drawn), for which the Potency entry in [1] and in assay [2] was “inactive” in each case. In addition, the Potency in [3] was 3.32 µM (active); in assay [4] it was 4.18 µM (active); in [5], 7.43 µM (active); in [6], 2.96 µM (active); in [7], 4.69 µM (active); in assay [8], 5.9 µM (active).
As to `Oc1cc(-c2nc(-c3ccccc3)[nH]c2-c2ccncc2)ccc1Cl`, the Potency entry in [1], in [2], in [9], in assay [10] and in [11] was “inactive” in each case. Also, the outcome in assay [12] was inactive. Moreover, the Potency in [4] was 4.69 µM (active); in assay [5] it was 18.7 µM (active); in assay [6] it was 5.26 µM (active); in assay [7] it was 14.8 µM (active); in assay [8] it was 5.9 µM (active).

(Values after PubChem BioAssay (NCATS).)
